An excerpt weighted towards active compounds, which were near 3.3% of everything screened.
ERAP1 HTS inh: ERAP1 (human) enzyme inhibition; Q9NZ08; recombinant ERAP1, Leu-AMC fluorescence, 60 min; inhibition, % at 10.7 µM; hit rate 0.15% among 340,000;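 active = mean replicate inhibition of at least 30%, or all replicates individually reaching that 30% level; inactive = mean below 30% and not every replicate reaching it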;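 note: 0% = neutral control wells and 100% = L-leucinethiol positive control wells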
SIRT5 inh: blocks human SIRT5 desuccinylation of peptide; Q9NXA8; Purified SirT5, succinyl-peptide AMC, trypsin-coupled fluorescence; inhibition, % at 15 µM; hit rate 1.1% among 330,000; in the data active = inhibition above about 15%
CASP6 VEID inh: caspase-6 (human) enzyme inhibition | purified caspase-6, Z-VEID-R110 cleavage fluorescence | AID 686996 | inhibition, % at 12.5 µM | hit rate 0.53% among 350,000;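 active = mean inhibition across replicates at least about 35%, with every replicate also reaching that limit, limit read from the data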;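 note: 0% = median of neutral control wells and 100% = no fluorescence left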
INS-1E GSIS act: primary screen for activators of insulin secretion dependent on glucose, INS-1E cells, GLuc reporter luminescence | activation, % at 16.6 µM | hit rate 0.61% among 370,000 | INS-1E GLuc reporter insulin secretion, 2-3 h;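 active = lowest replicate activation of at least 40%, so every replicate reaches that level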;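 note: 0% = median of neutral control wells and 100% = median of IBMX positive control wells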
FGF22 binding: binders of recombinant human FGF22 by thermal shift; Q9HCT0; SYPRO orange fluorescence; percent of sucrose octasulfate shift, DMSO zero; activity (Tm shift, normalised), % at 9.99 µM; hit rate 1.5% among 340,000; AID 651658;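 active = mean Tm shift, scaled 0 neutral to 100 positive control, at about 1.3% or above, every replicate too, limit read from the data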
* = called active by the depositor; / = no result given; ! = not confirmed by another sample.

SMILES	ERAP1 HTS inh	SIRT5 inh	CASP6 VEID inh	INS-1E GSIS act	FGF22 binding
O=S(=O)(c1ccc(F)cc1)N1CCCCN2[C@H](C1)[C@H](c1ccc(-c3ccccc3F)cc1)[C@@H]2CO	0	17*	-1	/	0
c1coc(-c2nc3ccccc3nc2-c2ccco2)c1	9	-13	69*	-43	0
Cc1occc1C(=O)N/N=C/C1=C(N2CCOCC2)C(=C/c2ccc(Cl)cc2Cl)/CC1	4	/	-2	/	43*
O=S(=O)(c1ccc(F)cc1)N1CCCCN2[C@H](CO)[C@H](c3ccc(C#CC4CCCC4)cc3)[C@H]2C1	3	22*	1	/	-1
CSc1nc2nc3c(cc2c(=O)n1-c1ccccc1)COC(C)(C)C3	1	-1	0	0	43*
O=C(C[C@@H]1C=C[C@H](NC(=O)c2ccccc2)[C@@H](CO)O1)NCc1ccc(Oc2ccccc2)cc1	3	9	-3	3	0
COc1cccc(C(=O)Nc2ccc3c(c2)C(=O)N(C)[C@@H]2CC[C@H](CC(=O)NCCCN4CCOCC4)O[C@@H]2CO3)c1	-6	6	-6	3	0
Cc1ccc(OCc2ccc(Br)cc2)c([N+](=O)[O-])n1	-3	-7	0	-3	45*
CCOC(=O)n1c(=O)n(C)c2ccc(Cl)cc21	-4	20*	0	-15	0
CCCCOc1ccc(CSCCN=C(N)N)cc1	-7	-2	-12	2	43*
Cc1cccn2c(=O)c(C=O)c(N3CCN(C)CC3)nc12	4	0	-2	11	0
Cc1ccc(S(=O)(=O)Nc2ccc3c(c2)C(=O)N([C@@H](C)CO)C[C@H](C)[C@@H](CN(C)C(=O)Nc2ccc(C(F)(F)F)cc2)OCCCC[C@H](C)O3)cc1	3	17*	1	23	0
C[C@H]1CN([C@@H](C)CO)C(=O)c2cc(NS(=O)(=O)c3ccc(Cl)cc3)ccc2O[C@@H]1CN(C)S(=O)(=O)c1ccccc1	/	/	/	-6	0
C[C@H]1CN([C@@H](C)CO)C(=O)c2cc(NC(=O)NC3CCCCC3)ccc2O[C@@H]1CN(C)S(=O)(=O)c1ccc(Cl)cc1	0	2	-2	-20	0
CC(C)NC(=O)Nc1ccc2c(c1)C(=O)N([C@H](C)CO)C[C@H](C)[C@@H](CN(C)S(=O)(=O)c1ccccc1)OCCCC[C@H](C)O2	-2	1	40*	-8	1
COc1ccc(/C(C)=N\Nc2nc(-c3ccc(Cl)cc3)cc(C(F)(F)F)n2)cc1OC	2	-5	-2	64	0
Cc1c(Nc2ccc(C=O)cc2)c(=O)n(-c2ccccc2)n1C	0	3	3	8	43*
C[C@H](CO)N1C[C@H](C)[C@H](CN(C)CC2CCCCC2)OCCCC[C@H](C)Oc2ccc(NC(=O)Nc3cccc4ccccc34)cc2C1=O	-4	5	-1	-7	0
O=C(C[C@@H]1CC[C@@H](NC(=O)CC2CC2)[C@H](CO)O1)NCc1ccccc1	1	-4	0	19	/
CCOC(=O)N1CCc2c(sc(NC(=O)c3ccc(S(=O)(=O)N4CCCC4)cc3)c2C#N)C1	31*	9	5	/	1
C=C(C)CSc1nc2c(c(=O)[nH]c(=O)n2C)n1CCC(C)C	/	/	0	55*	0
O=C(NC1CCCC1)C(=O)N(Cc1cccnc1)C(C(=O)NCc1ccco1)c1ccccc1F (stereo unspecified)	2	-6	-4	11	44*
CN1CCN(c2ccc(CNC(=O)C3(C)Cc4c(-c5ccccc5)ccnc4O3)cc2)CC1 (stereo unspecified)	0	/	1	45*	0
COc1ccc(-c2cn(CC[C@H]3CC[C@H](NC(=O)NC(C)C)[C@H](CO)O3)nn2)cc1	2	-2	0	0	0
CNc1nc(-c2ccccc2)[n+](-c2ccc(C)cc2)s1	/	/	/	176*	/
SMILES	ERAP1 HTS inh	SIRT5 inh	CASP6 VEID inh	INS-1E GSIS act	FGF22 binding
CC(Oc1ccc(Br)cc1)C(=O)NC1CCN(Cc2ccccc2)CC1 (stereo unspecified)	-3	0	18	21	/
CC(C)CC#Cc1ccc([C@H]2[C@H](CO)N3CCCCN(C(=O)NC4CCCC4)C[C@@H]23)cc1	2	17*	-1	-8	0
CCc1nc2sccc2c(=O)n1N	-1	0	2	-2	43*
Cc1cccn2c(=O)nc(SCC(=O)N3CCCCCC3)nc12	0	0	5	10	0
Cc1noc(C)c1S(=O)(=O)N(C)C[C@@H]1Oc2ccc(NC(=O)Nc3ccccc3)cc2CC(=O)N([C@@H](C)CO)C[C@@H]1C	/	/	/	-13	/
c1ccc(Cc2nnc(-c3ccccc3)o2)cc1	/	/	/	29	/
O=C(NC1CCCCC1)C1CCN(c2ncccn2)CC1	0	-2	-2	-8	0
COc1ccc(CCNC(=O)C(=O)NN=C2CCCCCCC2)cc1OC	3	-1	1	59*	0
Cc1ccc(-c2cnc3c(c2)C(=O)N([C@H](C)CO)C[C@@H](C)[C@@H](CN(C)Cc2ccccc2F)O3)cc1	-2	-2	0	-17	0
C[C@@H]1CN([C@H](C)CO)C(=O)c2cc(N(C)C)ccc2O[C@@H](C)CCCCO[C@@H]1CN(C)S(C)(=O)=O	1	-2	0	7	0
COc1ccc(-c2noc(CCC(=O)NCCCN3CCC(C)CC3)n2)cc1	/	/	/	12	/
C/C=C/c1ccc(OCCN2C(=O)NC(C)(C)C2=O)c(OC)c1	/	/	/	44*	/
O=C(NCC[C@@H]1CC[C@H](NC(=O)c2cnccn2)[C@H](CO)O1)Nc1ccc(Cl)cc1	1	2	0	-21	0
C[C@@H]1CN([C@@H](C)CO)C(=O)c2c(c3ccccc3n2C)-c2ccccc2CO[C@H]1CN(C)Cc1ccc2c(c1)OCCN2C	-3	3	0	-27	0
O=C(N/N=C\c1ccc(CNS(=O)(=O)c2ccc(Cl)cc2)o1)C(=O)Nc1ccc(Oc2ccccc2)cc1	/	/	/	58*	/
O=C(C[C@H]1C[C@H]2c3cc(NS(=O)(=O)c4ccc(F)cc4)ccc3O[C@H]2[C@H](CO)O1)NC1CCCC1	-1	-4	-2	-23	0
C[C@H](CO)N1C[C@H](C)[C@@H](CN(C)C(=O)c2cccnc2)Oc2ncc(-c3ccccc3)cc2C1=O	-1	-2	-2	3	0
C[C@H]1CN([C@@H](C)CO)C(=O)Cc2cc(NC(=O)Nc3ccc(C(F)(F)F)cc3)ccc2O[C@H]1CN(C)Cc1ccc(C(=O)Nc2ccccc2N)cc1	-2	20*	0	2	0
C=CCNC(=O)COC(=O)c1ccc(Sc2nncn2C)c([N+](=O)[O-])c1	-4	-3	-2	-16	44*
C[C@H]1CN([C@@H](C)CO)C(=O)c2cc(NC(=O)Nc3ccc(F)cc3)ccc2O[C@H]1CN(C)C(=O)Nc1ccc(F)cc1	-1	0	/	-6	0
Cc1c(Br)c([N+](=O)[O-])nn1CC(=O)Nc1sc2c(c1C(=O)OC(C)C)CCCC2	/	/	/	46*	/
CN1[C@@H]2c3ccc(-c4ccccc4)c(=O)n3C[C@@H]2[C@@H](CO)[C@@H]1C(=O)NCCc1ccccc1	-1	0	2	-2	0
O=C(NC[C@@H]1[C@H](c2ccccc2)[C@@H](CO)N1C(=O)Cc1ccncc1)C1CCC1	0	3	-3	-1	0
C=CCNc1sc(C(=O)C2CC2)c(N)c1C#N	/	/	/	65*	/

Source: PubChem (Broad Institute)
